Screens from PubChem.
ELG1 repair inh: qHTS screen for small molecules that inhibit ELG1-dependent DNA repair in human embryonic kidney (HEK293T) cells expressing luciferase-tagged ELG1. HEK293T ELG1-luciferase reporter, luminescence, 16 h; DNA damage induced by 5-fluorouridine. Potency, µM (titrated, usually from 46.1 µM), most hits filed as inhibitors. actives 2.3% (n = 330,000); also: nearly all actives have a fitted effect of over 55% in size
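Overnight (16 hr) co-exposure of 2,000 cells/well to 5-fluorouridine and compound at 37 °C preceded detection. Luciferase was quantified via ONE-Glo luminescence; loss of signal denotes inhibition.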
SW480 rerep: A quantitative high throughput screen for small molecules that induce DNA re-replication in SW480 colon adenocarcinoma cells. SW480 DNA re-replication, Hoechst DNA content imaging, 48 h. Potency, µM (titrated, usually from 46.1 µM), hits mostly activators. actives 1.8% (n = 340,000); also: nearly all actives have a fitted effect of over 55% in size
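Per well, 250 cells were exposed to pinned compound for 48 hr. Nuclear DNA was visualised with Hoechst (40 min, 37 C) and total object intensity recorded by fluorescence scanning.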
A-T KAP1 phos: qHTS Assay for Identifying a Potential Treatment of Ataxia-Telangiectasia. Potency, µM (doses to about 57.5 µM), most hits filed as activators. actives 0.19% (n = 320,000). F2112 A-T fibroblasts, KAP-1 phosphorylation AlphaLISA; neocarzinostatin DNA damage 30 min before lysis; also: nearly all actives have a fitted effect of over 45% in size
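hTERT-immortalized A-T patient fibroblasts (F2112), 500 cells/well in OPTI-MEM, 1% FBS, got compounds for 60 min, then NCS for 30 min at 37C. Lysates were then assayed for phospho-KAP-1 by AlphaLISA (anti-pKAP1 donor, anti-KAP1 acceptor beads), 6 hr at 25C.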
MCF10A rerep: A quantitative high throughput screen for small molecules that induce DNA re-replication in MCF 10a normal breast cells | Potency, µM (titrated, usually from 46.1 µM), actives largely listed as activators | actives 2.9% (n = 350,000) | MCF 10A DNA re-replication, Hoechst nuclear intensity, 48 h; also: nearly all actives have a fitted effect of over 50% in size
ELG1 genotox: qHTS screen for small molecules that induce genotoxicity in human embryonic kidney (HEK293T) cells expressing luciferase-tagged ELG1; HEK293T ELG1-luciferase reporter, luminescence, 16 h; Potency, µM (doses to about 46 µM), most hits filed as activators; actives 1.3% (n = 330,000); also: nearly all actives have a fitted effect of over 60% in size
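16 hr compound incubation (37 °C, 5% CO2) of HEK293T cells carrying luciferase-tagged ELG1; luciferase then measured by ONE-Glo luminescence after 30 min at RT.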
p53 reactivation: qHTS assay for re-activators of p53 using a Luc reporter; actives 0.063% (n = 320,000); Potency, µM (titrated, usually from 92.2 µM), hits mostly activators; H1299 p53-A138V BP100-luciferase reporter, luminescence, 24 h; AID 504706, 2011; also: nearly all actives have a fitted effect of over 45% in size
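H1299 (p53-null), stable ts p53-A138V + BP100-Luc; 1000 cells/well, Opti-MEM/10% FBS; cpd 4 pt, 1:5; 24 h, 37 deg C, 5% CO2; detection reagent 10 min RT; luminescence.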
Hits are given with their value; [ ] = dose if it differs, or a comment. Only some compounds are listed: those with a hit (about 7.1% of all), similar ones and a draw of the others. Calls follow the shape of the dose curve; as a rule, active = well fitted curve in the direction sought with a large enough effect; inconclusive = small, poorly fitted or top-dose-only effect, or another doubt; inactive = no such curve, though single readings can be large; an effect the other way counts as inactive or inconclusive.

Cc1ccccc1NC(=O)CC1C(=O)Nc2ccccc2N1CC(=O)N(C)C1CCS(=O)(=O)C1 (configuration not stated) was read as ELG1 repair inh inconclusive, SW480 rerep inactive, A-T KAP1 phos inactive, MCF10A rerep inactive, ELG1 genotox inactive and p53 reactivation inactive.
`Cc1ccc(/C=C/c2ccc3cccc(O)c3n2)s1` gave ELG1 repair inh inconclusive, SW480 rerep inconclusive, A-T KAP1 phos inactive, MCF10A rerep inactive, ELG1 genotox 21µM and p53 reactivation inconclusive.
For Cc1cnc(C(=O)OCC(=O)NCc2cccc(Cl)c2)cn1 the results were ELG1 repair inh inactive, SW480 rerep inactive, A-T KAP1 phos inactive, MCF10A rerep inactive, ELG1 genotox inactive and p53 reactivation inactive.
For CCOC(=O)CSc1nc2ccccc2c(=O)n1CCN1CCOCC1 the results were ELG1 repair inh inconclusive, SW480 rerep inactive, A-T KAP1 phos inactive, MCF10A rerep inactive, ELG1 genotox inactive and p53 reactivation inactive.
Screening CN(CCC#N)C(=O)COC(=O)c1c2c(nc3ccccc13)/C(=C/c1ccco1)CC2 returned ELG1 repair inh inconclusive, SW480 rerep 12µM, A-T KAP1 phos inactive, MCF10A rerep inconclusive, ELG1 genotox inactive and p53 reactivation inconclusive.
Screening CCCN(CCC)c1ccc(/C=C/c2ccc3cc(OCC)ccc3n2)cc1 returned ELG1 repair inh inconclusive, SW480 rerep 2.06µM, A-T KAP1 phos 28.2µM, MCF10A rerep inconclusive, ELG1 genotox inactive and p53 reactivation inconclusive.
For Cc1ccc(S(=O)(=O)N(C)c2ccc(N)cc2)cc1 the results were ELG1 repair inh inactive, SW480 rerep inactive, A-T KAP1 phos inactive, MCF10A rerep inactive, ELG1 genotox inactive and p53 reactivation inactive.
Screening Cc1nonc1NC(=O)CSc1nc(C2CCCCC2)nc2ccccc12 returned ELG1 repair inh inactive, SW480 rerep 8.2µM, A-T KAP1 phos inconclusive, MCF10A rerep inconclusive, ELG1 genotox inactive and p53 reactivation inactive.
Cc1ccc(Nc2ncnc3c2oc2ccccc23)cc1 was read as ELG1 repair inh inconclusive, SW480 rerep inactive, A-T KAP1 phos inactive, MCF10A rerep inactive, ELG1 genotox 7.3µM and p53 reactivation inconclusive.
`CC(C)(C)c1cc(OC(=O)C2CCCC2)ccc1O` gave ELG1 repair inh inactive, SW480 rerep inconclusive, A-T KAP1 phos inconclusive, MCF10A rerep inconclusive and ELG1 genotox inactive.
Cc1ccc(C)c(-n2[nH]c3c4c(ccc3c2=O)C(=O)c2ccccc2C4=O)c1 was read as ELG1 repair inh inactive, SW480 rerep inactive, A-T KAP1 phos inactive, MCF10A rerep 18µM, ELG1 genotox inactive and p53 reactivation inactive.
CC(=O)c1cnn(-c2ccccc2)c1C was read as ELG1 repair inh inactive, SW480 rerep inactive, A-T KAP1 phos inactive, MCF10A rerep inactive, ELG1 genotox inactive and p53 reactivation inactive.
`Cn1ccsc1=NC(=O)c1ccc(OC(F)(F)F)cc1` gave ELG1 repair inh inconclusive, SW480 rerep inactive, A-T KAP1 phos inactive, MCF10A rerep inactive, ELG1 genotox inconclusive and p53 reactivation inactive.
`CC(C)(C)CC(C)(C)c1ccc(O)c(-n2nc3ccccc3n2)c1` gave SW480 rerep inactive and MCF10A rerep 27µM.
Screening CCCCC/C(C=O)=C/c1ccccc1 returned SW480 rerep inactive and MCF10A rerep inactive.
`Cc1ccc(-c2cc(C(=O)N(C)CC(=O)Nc3ccccc3Br)c3ccccc3n2)o1` gave ELG1 repair inh 5.2µM, SW480 rerep inactive, A-T KAP1 phos inactive, MCF10A rerep inactive, ELG1 genotox inactive and p53 reactivation inactive.
Cc1nc2cc(NC(=O)N3c4ccccc4CC3C)ccc2n1C (configuration not stated) was read as ELG1 repair inh inconclusive, SW480 rerep inactive, A-T KAP1 phos inactive, MCF10A rerep inconclusive and ELG1 genotox inconclusive.
`Cc1ccccc1-c1nnn(Cc2cccc(S(=O)(=O)N3CCOCC3)c2)n1` gave ELG1 repair inh inactive, SW480 rerep inactive, A-T KAP1 phos inactive, MCF10A rerep inactive, ELG1 genotox inactive and p53 reactivation inactive.
For Cc1ccc(C(C[N+](=O)[O-])c2c(N)n(C)c(=O)n(C)c2=O)cc1 (configuration not stated) the results were ELG1 repair inh inactive, SW480 rerep inactive, A-T KAP1 phos inactive, MCF10A rerep 23µM, ELG1 genotox inactive and p53 reactivation inactive.
For CC(=O)Nc1ccc(C2=CC(=O)C[C@H](c3ccc(Cl)cc3)C2)cc1 the results were ELG1 repair inh inconclusive, SW480 rerep inconclusive, A-T KAP1 phos inactive, MCF10A rerep 18µM, ELG1 genotox inactive and p53 reactivation inactive.
For CNS(=O)(=O)c1cccc(C(=O)NNC(=O)c2ccc(COc3ccccc3)cc2)c1 the results were ELG1 repair inh inactive, SW480 rerep inactive, A-T KAP1 phos inactive, MCF10A rerep inactive, ELG1 genotox inactive and p53 reactivation inactive.
Cc1cccc(NC(=O)c2onc3c2CCCC3)c1C was read as ELG1 repair inh inconclusive, SW480 rerep inactive, A-T KAP1 phos inactive, MCF10A rerep inactive, ELG1 genotox inconclusive and p53 reactivation inactive.
`Cc1ccc(S(=O)(=O)NC(CC(C)C)C(=O)NCC(C)(C)N2CCOCC2)cc1` (configuration not stated) gave ELG1 repair inh inactive, SW480 rerep inactive, A-T KAP1 phos inactive, MCF10A rerep inactive, ELG1 genotox inactive and p53 reactivation inactive.
Screening O=C(c1cccc(S(=O)(=O)Nc2ccccc2Cl)c1)N1CCN(c2ccccc2O)CC1 returned ELG1 repair inh inactive, SW480 rerep inactive, A-T KAP1 phos inactive, MCF10A rerep inactive, ELG1 genotox inactive and p53 reactivation inactive.
`CCOC(=O)c1c(NC(NC(C)=O)C(Cl)(Cl)Cl)sc2c1CCCC2` (configuration not stated) gave ELG1 repair inh inconclusive, SW480 rerep inactive, A-T KAP1 phos inactive, MCF10A rerep 20.6µM, ELG1 genotox inactive and p53 reactivation inactive.
`Cc1ccc(SCc2nc(-c3ccncc3)no2)cc1` gave ELG1 repair inh inactive, SW480 rerep inconclusive, A-T KAP1 phos inactive, MCF10A rerep 16µM, ELG1 genotox inactive and p53 reactivation inactive.
Cc1ccc(NC(=O)CSc2nc(N)cc(N)n2)cc1S(=O)(=O)N1CCOCC1 was read as ELG1 repair inh inactive, SW480 rerep 3.66µM, A-T KAP1 phos inactive, MCF10A rerep inconclusive, ELG1 genotox inactive and p53 reactivation inactive.
